# Assay results taken from PubChem BioAssay (NCATS).
# Where “and” joins values, the source holds several entries; their conditions need not be identical. Identical values can stand only once. Records with an inconclusive call do not appear. Calls of active or inactive are those of the source. The call rests on the fitted dose curve; in most records, active means well fitted activation curve with a large enough effect in the signal ratio; inconclusive means small, poorly fitted or top-dose-only effect, or a change in a side signal; inactive means flat fitted curve, though single readings scatter; the % refers to the signal ratio.
# Assay: qHTS assay for small molecule activators of the nuclear factor-kappa B (NF-kB) signaling pathway (AID 651749); further: series mostly up to about 77 µM; % of control where 0% means no effect
# Settings: NF-kB-bla ME-180 cells, beta-lactamase FRET ratio, 16 h; stronger effect = higher value
# Excerpt: National Center for Advancing Translational Sciences [NCATS] NIH Chemical Genomics Center [NCGC] U.S. Environmental Protection Agency [EPA] National Institutes of Environmental Health Sciences [NIEHS] National Toxicology Program [NTP] Assay Overview: Transcription factors and their stimulated target gene expression play pivotal roles across many cellular processes including responses to environmental stimuli. Proper regulation of associated pathways is critical to maintain cell health and function. Constitutive activation of transcription factor pathways has been implicated in tumors as it may block cellular functions such as apoptosis and lead to invasion and metastasis. One important transcription factor that stimulates gene expression in response to cytokines, UV radiation, and other stimuli is nuclear factor-kappa B (NF-kB). To measure activation of the NF-kB pathway, the NF-kB-bla ME-180 cell line stably expressed beta-lactamase reporter gene under the regulation of a NF-kB response element was obtained from Invitrogen. This assay allows measurement of the NF-kB pathway activity induced by compounds in a ME-180 cell line. This system quantitates NF-kB activity using a FRET-based assay system where beta-lactamase expression disrupts FRET, allowing for fluorescent measurement of activity.
# Assay Protocol Summary: For toxicology screening, 2,000 cells in 5 uL/well were dispensed into black, clear-bottom 1536-well plates using a Multidrop Combi (Thermo Scientific) dispenser. Following transfer of 23 nL compound or DMSO vehicle by a pin tool, the plates were incubated 16 hr at 37C and 5% CO2.
row,Structure (SMILES),activation
1,O=C(O)CCCCCCCC(=O)O,0.884% (inactive)
2,C[C@]12CCC(=O)C=C1CC[C@@H]1[C@@H]2C(=O)C[C@@]2(C)[C@H]1CC[C@]2(O)C(=O)CO,-0.64% (inactive)
3,CC(=O)Nc1nnc(S(N)(=O)=O)s1,1.13% (inactive)
4,CC(=O)[C@@]1(O)CC[C@H]2[C@@H]3CCC4=CC(=O)CC[C@]4(C)[C@H]3CC[C@@]21C,0.354% (inactive)
5,Nc1ncn([C@@H]2O[C@H](CO)[C@@H](O)[C@H]2O)c(=O)n1,-3.34% (inactive) and -0.684% (inactive)
6,CC(C)(Oc1ccc(CCNC(=O)c2ccc(Cl)cc2)cc1)C(=O)O,-0.302% (inactive)
7,Cc1ccc(S(=O)(=O)NC(=O)NN2CCCCCC2)cc1,-1.9% (inactive)
8,CCCCOCCOCCOCc1cc2c(cc1CCC)OCO2,-2.78% (inactive) and 0.8% (inactive)
9,O=c1[nH]c(=O)n([C@H]2C[C@H](O)[C@@H](CO)O2)cc1Br,0.708% (inactive)
10,NC(=O)N1c2ccccc2C=Cc2ccccc21,-0.533% (inactive) and -3% (inactive)
